# Results reported in PubChem BioAssay (EPA / NIEHS).
# The source made the active and inactive calls. The calls were made as follows: active = hit-call score of the fitted dose curve at least 0.9, where 1 is the maximum; inactive = score below 0.9.
# Assay: ATG_GLI_CIS: Attagene CIS-FACTORIAL HepG2 Assay for human Zinc Finger Protein GLI1 (AID 2282945)
# Settings: HepG2, Attagene cis-factorial reporter mRNA, GLI element; actives raise or lower the signal
# Procedure: ATG_CIS is a cell-based, multiplexed-readout assay that uses HepG2, a human liver cell line, with measurements taken at 24 hours after chemical dosing in a 24-well plate.ATG_GLI_CIS is one of 52 assay component(s) measured or calculated from the ATG_CIS assay. It is designed to make measurements of mRNA induction, a form of inducible reporter, as detected with fluorescence intensity signals by Reverse transcription polymerase chain reaction (RT-PCR) and Capillary electrophoresis technology.Data from the assay component ATG_GLI_CIS was analyzed into 1 assay endpoint. This assay endpoint, ATG_GLI_CIS, was analyzed with bidirectional fitting relative to DMSO as the negative control and baseline of activity. Using a type of inducible reporter, measures of mRNA for gain or loss-of-signal activity can be used to understand the reporter gene at the transcription factor-level as they relate to the gene GLI1. Furthermore, this assay endpoint can be referred to as a primary readout, because this assay has produced multiple assay endpoints where this one serves a reporter gene function. To generalize the intended target to other relatable targets, this assay endpoint is annotated to the dna binding intended target family, where the subfamily is zinc finger.
# Human liver HepG2 cells are transiently transfected with multiple reporter transcription units (MRTUs) in 6-well plates using FuGene 6 reagent (Roche; 3 ml FuGene/1 mg DNA). The MRTU constructs are regulated by a cis-regulating element (promoter). […] A major difference between the CIS and TRANS system is that in CIS activities of endogenous TFs are measured, whereas the TRANS assay evaluates changes in activities of exogenous, chimeric NR-Gal4 proteins. […] At the end of 24 hour incubation, total RNA was isolated using TriZol reagent (Invitrogen). The isolated RNA is then reverse-transcribed using oligo(dT) primer and Mo-MLV reverse transcriptase (Invitrogen) with DNAse I (Ambion) treatment for 30 min. The one-tenth of the produced cDNA was amplified by PCR using Taq DNA polymerase (Invitrogen) and two reporter sequence-specific primers. The PCR products were fluorescently labeled by primer extension with 6-arboxyfluorescein (6-FAM) 5'-labeled reporter sequence-specific primer (2 min at 95 C, 20 s at 68 C and 10 min at 72 C) and these products were digested with 5U of HpaI (New England Biolabs) for 2h at 37 C. The fragments were purified using Qiaquick PCR columns (Qiagen), analyzed on an ABI 3130xL genetic analyzer (Applied Biosystems) with peak positions identified by using a set of X-rhodamine (ROX)-labeled MapMarker1000 molecular weight standards (BioVentures). The raw capillary electrophoresis data was processed using Attagraph software (Attagene).
SMILES,outcome,AC50
Nc1ccc(S(=O)(=O)Nc2nccs2)cc1,inactive,–
OCC(F)(F)C(F)(F)C(F)(F)C(F)(F)C(F)(F)C(F)F,inactive,–
Nc1ccc([N+](=O)[O-])cc1O,inactive,–
C=CC/C=C/C/C=C/C/C=C/C,inactive,–
CC/C=C\CCOC(C)=O,inactive,–
O=C(OCCOCCOCCOC(=O)c1ccccc1)c1ccccc1,inactive,–
O=C(O)C(F)(F)C(F)(F)C(F)(F)C(F)(F)C(F)(F)C(F)(F)C(F)(F)C(F)(F)C(F)(F)C(F)(F)C(F)(F)C(F)(F)C(F)(F)F,inactive,–
Nc1ccc(Oc2cccc(Oc3ccc(N)cc3)c2)cc1,–,178 µM (active)
O=C(Cl)C(F)(F)C(F)(F)C(F)(F)C(F)(F)C(F)(F)C(F)(F)C(F)(F)C(F)(F)F,inactive,–
c1ccc(B(c2ccccc2)c2ccccc2)cc1,inactive,–
C=CC(F)(F)C(F)(F)C(F)(F)C(F)(F)C(F)(F)C(F)(F)C(F)(F)C(F)(F)C=C,inactive,–
C#C[C@]1(O)CC[C@H]2[C@@H]3CCc4cc(OC)ccc4[C@H]3CC[C@@]21C,inactive,–
O=C(O)C(F)(F)C(F)(F)C(F)(F)C(F)(F)C(F)(F)C(F)(F)C(F)(F)C(F)(F)Cl,inactive,–
O=C(O)C(F)(OC(F)(F)C(F)(OC(F)(F)C(F)(OC(F)(F)C(F)(F)C(F)(F)F)C(F)(F)F)C(F)(F)F)C(F)(F)F (stereo not given),inactive,–
O=C(O)C(F)(F)C(F)(F)C(F)(F)C(F)(F)C(F)(F)C(F)(F)C(F)(F)C(F)(F)C(F)(F)C(F)(F)C(F)(F)C(F)(F)F,inactive,–
N=C(N)C(F)(F)C(F)(F)C(F)(F)C(F)(F)C(F)(F)C(F)(F)C(F)(F)F,inactive,–
Nc1cc(Cl)c(N)c(Cl)c1,inactive,–
C=C(C)C(=O)OCCC(F)(F)C(F)(F)C(F)(F)C(F)(F)C(F)(C(F)(F)F)C(F)(F)F,inactive,–
CC(C)(C)c1ccc(OC2CCCCC2O)cc1 (stereo not given),inactive,–
COC(=O)C1CCC(C(=O)OC)CC1 (stereo not given),inactive,–

SMILES,outcome,AC50
CCO[Si](CCC(F)(F)C(F)(F)C(F)(F)C(F)(F)C(F)(F)C(F)(F)F)(OCC)OCC,inactive,–
O=S(=O)(O)c1ccc2ccccc2c1,inactive,–
CCCCOc1ccc(N)cc1,inactive,–
CCN(Cc1cccc(S(=O)(=O)O)c1)c1ccc(C(=C2C=CC(=[N+](CC)Cc3cccc(S(=O)(=O)O)c3)C=C2)c2ccc(O)cc2S(=O)(=O)[O-])cc1,inactive,–
CCCCCCCCC(F)(F)C(F)(F)C(F)(F)C(F)(F)C(F)(F)C(F)(F)F,inactive,–
O=C(O)C=C(C(F)(F)F)C(F)(F)F,inactive,–
FC(F)(F)C(F)(F)C(F)(F)N(C(F)(F)C(F)(F)C(F)(F)F)C(F)(F)C(F)(F)C(F)(F)F,inactive,–
FC(F)(F)C(F)(F)C(F)(F)C(F)(F)C(F)(F)C(F)(F)C(F)(F)I,inactive,–
CCCCOCCOCCOC(=O)CCCCC(=O)OCCOCCOCCCC,inactive,–
C=C(C)C(=O)OCC(F)(F)C(F)(F)C(F)(F)C(F)(F)C(F)(F)C(F)(F)C(F)(F)F,inactive,–
FC(F)(F)C(F)(F)C(F)(F)C(F)(F)C(F)(F)C(F)(F)C(F)(F)C(F)(F)F,inactive,–
Cc1ccc(S(=O)(=O)NCl)cc1,inactive,–
FC(F)(Br)C(F)(F)C(F)(F)C(F)(F)C(F)(F)C(F)(F)Br,inactive,–
COC(=O)CCC(F)(F)C(F)(F)C(F)(F)C(F)(F)F,inactive,–
OCCCC(F)(F)C(F)(F)C(F)(F)F,inactive,–
CCCCCCOC(=O)c1ccccc1,inactive,–
CCCCCCC(C)OC(=O)CCCCC(=O)OC(C)CCCCCC (stereo not given),inactive,–
[Co],inactive,–
C=C(C)C(=O)OCC(F)(F)C(F)(F)C(F)(F)F,inactive,–
FC(F)(F)C(F)(F)C(F)(F)C(F)(F)C(F)(F)C(F)(F)CCS,inactive,–
